The text below walks through data of the supplement of paper PMC4723716.

SMILES strings stand for the structures. ± gives the uncertainty stated by the source. Whole data set: some 9,900 compounds, median “viability index relative to DMSO control” near 1, cut for the lowest 2% near 0.85. The sample as a whole holds a higher share of the lowest values than the screen did.

This assay concerns Plasmodium falciparum NF54 stage V gametocytes. The experiment in a line: viability index relative to DMSO control (fraction); higher = less gametocyte killing. The note with it: 2.5 µM, incubation time: 72 h. The method in brief: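 Viability index is the count of red-stained particles in a well divided by the plate mean of solvent-only wells. Particles of 20–70 µm2 were counted in one imaged field per well after one to two hours with 3 µl of 2.5 µM MitoTracker Red CMXRos and 0.13% saponin. Before staining, P. falciparum NF54 stage V gametocytes in serum-free medium (0.75% gametocytemia, 1.25% hematocrit, 10 µl, 1,536-well plates) were kept with compound at 2.5 µM for 72 hr at 37°C under low oxygen.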

Setting [1] is: library set: Broad Institute DOS.
[2] abbreviates: library set: Broad Institute Blood Stage.

For the compound `COc1ccc2c3c([C@H](CO)N(C[C@]33CN(Cc4ccccc4F)C3)C(=O)Nc3ccc(F)cc3)n(C)c2c1`, under setting [1], the viability index worked out at 1 ± 0.091.
`COc1ccc2c3c([C@H](CO)N(CC4CC4)C[C@]33CCN(CC3)C(=O)NC3CCCC3)n(C)c2c1`: the viability index under setting [1] was determined as 0.955 ± 0.05.
The same measure, in the same setting: the result for `Cc1nn(C)cc1NC(=O)C[C@@H]1CC[C@@H]2[C@H](COc3ccc(NC(=O)c4cccc(F)c4)cc3C(=O)N2C)O1` reads 1.15 ± 0.11; that for `Cc1cccc(-c2ccc([C@H]3[C@@H](CO)N4CCCCN(S(=O)(=O)c5ccccc5F)C[C@@H]34)cc2)c1`, 1 ± 0.044.
Still for that read-out and setting: the result for `COc1ccc(S(=O)(=O)Nc2ccc3c(c2)C(=O)N([C@H](C)CO)C[C@H](C)[C@@H](CN(C)S(=O)(=O)c2ccc(Cl)cc2)OCCCC[C@@H](C)O3)cc1` reads 1.02 ± 0.05; that for `O=C(Cc1cccnc1)N1CC(=O)N2[C@H](CO)[C@@H](c3ccc(C4=CCCCC4)cc3)[C@H]2C1`, 0.9507 ± 0.0051.
Still for that read-out and setting: the result for `COc1cccc(S(=O)(=O)N[C@H]2CC[C@@H](CC(=O)NC3Cc4ccccc4C3)O[C@@H]2CO)c1` reads 0.999 ± 0.044; that for `C[C@H](CO)N1C[C@H](C)[C@H](CN(C)C(=O)NC2CCCCC2)OCc2ccccc2-c2ccccc2C1=O`, 1.03 ± 0.03; that for `CO[C@@H]1CN(C)C(=O)c2ccc(NC(=O)NC(C)C)cc2OC[C@@H](C)N(Cc2ccc(-c3ccccn3)cc2)C[C@H]1C`, 1.03 ± 0.023.
Under setting [1], `O=S(=O)(c1ccc(-c2ccccc2)cc1)N1C[C@@H]2N[C@H](C1)[C@@H]2c1ccc(-c2ccncc2)cc1` came in with a viability index of 1.072 ± 0.0057.
`C[C@H](CO)N1C[C@H](C)[C@H](CN(C)C(=O)C2CCCCC2)Oc2ncc(C#Cc3cccc(F)c3)cc2C1=O` gave a viability index under setting [2] of 0.62 ± 0.074.
The compound `C[C@@H]1CN([C@@H](C)CO)C(=O)c2cc(NC(=O)C3CCCCC3)ccc2O[C@@H](C)CCCCO[C@H]1CN(C)C(=O)CCC(F)(F)F` yielded a viability index under setting [1] of 1.07 ± 0.071.
On the same count and under the same terms, the result for `O=C(C1CCOCC1)N1CC(=O)N2[C@H](C1)[C@@H](c1ccc(C#CCc3ccccc3)cc1)[C@@H]2CO` reads 1.06 ± 0.041; that for `COc1ccc2c3c([C@H](CO)N(C[C@]33CN(C3)S(=O)(=O)c3cn(C)cn3)C(=O)Nc3ccc(F)cc3)n(C)c2c1`, 1.114 ± 0.0043; that for `O=C(c1cnccn1)N1CC(=O)N2[C@H](CO)[C@@H](c3ccc(-c4cccc(F)c4)cc3)[C@@H]2C1`, 0.99 ± 0.047.
Same read-out and setting: under `C[C@H](CO)N1C[C@H](C)[C@H](CN(C)C(=O)NC2CCCCC2)Oc2ncc(-c3cccc(F)c3)cc2C1=O` stands 1.01 ± 0.084; under `COCC(=O)N1CC(=O)N2[C@H](CO)[C@H](c3ccc(C#CC4CC4)cc3)[C@H]2C1`, 1.11 ± 0.027.
The same measure, in the same setting: under `C[C@H](CO)N1C[C@H](C)[C@@H](CN(C)Cc2ccc(Oc3ccccc3)cc2)OCc2ccccc2-c2ccccc2C1=O` stands 0.801 ± 0.016; under `COc1ccc2c3c([C@@H](CO)N(Cc4ccccc4Cl)C[C@]33CCN(CC3)C(=O)CC3CC3)n(C)c2c1`, 0.939 ± 0.025; under `CC(C)CC#Cc1ccc([C@@H]2[C@H]3CN(C(=O)Nc4ccccc4)CCCCN3[C@H]2CO)cc1`, 0.542 ± 0.086.
`O=C(c1ccncc1)N1CC(=O)N2[C@H](C1)[C@@H](c1ccc(-c3cccnc3)cc1)[C@@H]2CO` came in with a viability index under setting [2] of 0.891 ± 0.059.
`N#C[C@@H]1N[C@H](CO)[C@H]1c1ccc(-c2cccc(F)c2)cc1` yielded a viability index under setting [1] of 1.18 ± 0.088.
Same read-out and setting: the result for `OC[C@@H]1[C@H](c2ccc(-c3cccnc3)cc2)[C@H]2CN(Cc3ccccn3)CCCCN12` reads 0.979 ± 0.024; that for `O=C(c1cnccn1)N1CC(=O)N2[C@H](C1)[C@@H](c1ccc(-c3cccc(F)c3)cc1)[C@@H]2CO`, 1.02 ± 0.012; that for `COc1ccc(CN(C)C[C@@H]2OCc3cnnn3CCCC(=O)N([C@@H](C)CO)C[C@@H]2C)cc1`, 1.012 ± 0.0093.
Still for that read-out and setting: under `C[C@@H]1CN([C@@H](C)CO)C(=O)c2c(c3ccccc3n2C)-c2ccccc2CO[C@@H]1CN(C)Cc1cccc(C(F)(F)F)c1` stands 0.839 ± 0.039.
Still for that read-out and setting: under `O=C(C[C@@H]1CC[C@H]2NC[C@H](O)COC[C@@H]2O1)Nc1nccs1` stands 1.04 ± 0.068.
With `CC(C)(C)[S@@](=O)N1Cc2cc(C(=O)NCCc3ccncc3)nc(-c3cccc(-c4ccccc4)c3)c2[C@H]1CCO`, the viability index under setting [2] stood at 0.763 ± 0.047.
Regarding `Cc1ccc(S(=O)(=O)N2CC[C@H]3[C@H](CO)Nc4ccc(-c5cccc(C(=O)N(C)C)c5)cc4[C@H]32)cc1`, the viability index under setting [1] amounted to 0.7 ± 0.018.
The same measure, in the same setting: under `CC(C)CC#Cc1ccc([C@H]2[C@@H](CO)N3CCCCN(C(=O)Nc4ccccc4)C[C@@H]23)cc1` stands 1.02 ± 0.057.
As for `O=C(C[C@H]1CC[C@H](NS(=O)(=O)c2ccc(F)cc2)[C@@H](CO)O1)N1CCN(c2ccccc2)CC1`, the viability index under setting [1] worked out at 1.09 ± 0.13.
The same measure, in the same setting: the result for `C[C@H](CO)N1C[C@H](C)[C@H](CN(C)C(=O)c2cc(Cl)cc(Cl)c2)OCc2ccccc2-c2ccccc2C1=O` reads 1.04 ± 0.066; that for `C[C@@H]1CN([C@@H](C)CO)C(=O)c2cc(C#Cc3ccccc3)cnc2O[C@H]1CN(C)C(=O)c1ccccc1`, 1 ± 0.091; that for `Cc1ccccc1-c1ccc([C@@H]2[C@H](CO)N3CCCCN(S(=O)(=O)Cc4ccccc4)C[C@@H]23)cc1`, 0.74 ± 0.039.
As to `COc1ccc(NC(=O)N2C[C@@]3(C2)CN([C@H](CO)c2c3c3ccc(OC)cc3n2C)C(=O)C2CCC2)cc1`, the viability index under setting [2] amounted to 0.841 ± 0.05.
On to `Cc1noc(C)c1S(=O)(=O)N(C)C[C@@H]1Oc2c(NC(=O)c3ccc(-c4nccs4)cc3)cccc2C(=O)N([C@H](C)CO)C[C@@H]1C`, for which the viability index under setting [1] was 0.978 ± 0.068.
The same measure, in the same setting: under `COc1cccc(S(=O)(=O)N2CCCCN3[C@H](CO)[C@H](c4ccc(C#CCC(C)C)cc4)[C@@H]3C2)c1` stands 1 ± 0.078; under `CC(C)NC[C@@H]1[C@H](c2ccc(C3=CCCCC3)cc2)[C@H](CO)N1S(C)(=O)=O`, 0.996 ± 0.022; under `Cc1ccc(OC(=O)N(C)C[C@@H]2OCc3ccccc3-c3ccccc3C(=O)N([C@H](C)CO)C[C@@H]2C)cc1`, 0.993 ± 0.036.
Same read-out and setting: the result for `C[C@H](CO)N1C[C@H](C)[C@@H](CN(C)C(=O)Nc2ccc(C(F)(F)F)cc2)Oc2c(NC(=O)c3ccc(-c4nccs4)cc3)cccc2C1=O` reads 0.953 ± 0.018; that for `Cc1ccc(S(=O)(=O)Nc2ccc3c(c2)C(=O)N([C@H](C)CO)C[C@H](C)[C@H](CN(C)S(=O)(=O)c2cccs2)OCCCC[C@H](C)O3)cc1`, 1.07 ± 0.14.
`CCNC(=O)C[C@@H]1CC[C@H]2[C@@H](COC[C@H](O)CN2C(=O)c2ccccn2)O1` had a viability index under setting [1] of 1.14 ± 0.062.
